Experimental data published in PubChem BioAssay (NCI).
This is part of a sample that, as a whole, favours compounds with a hit. Of some 83,000 tested, about 20% had one in any assay.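 48-hour exposure, single concentration, 96-well plates; percent growth endpoint where 0 means no net growth. Active: below 10.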 Values without a mark were called inactive. Activity calls are given as the source filed them.

These compounds were tested on HCC-2998 colon (assay: NCI-60 one-dose screen, 48 h (100 = growth as untreated, 0 = no growth, -100 = all killed)). Conditions: 10 µM.

Row | Compound | growth
1 | O=S(=O)(Nc1ncccn1)c1ccc(-n2c(-c3ccccc3)nc(-c3ccccc3)c2-c2ccccc2)cc1 | 89.3%
2 | COc1ccc(-c2cc(-c3cc(C(=O)c4ccccc4)n4ccc(C)cc34)nc(N)c2C#N)cc1 | 80.9%
3 | N#Cc1ccc(NC(=O)CSc2ccc(-c3ccc(Br)cc3)nn2)cc1 | 92.9%
4 | CCCn1c(O)c(N=Nc2nc(-c3cc4ccccc4oc3=O)cs2)c2cc(Br)ccc21 | 99.1%
5 | COc1cc2oc(-c3cccc(C(=O)Nc4ccc(Cl)cc4)c3)cc(=O)c2c(OCCNC(=O)CNC(=O)OC(C)(C)C)c1OC | 102%
6 | CCCCOc1ccc(Nc2nc3ccccc3nc2Nc2ccc(OCCCC)cc2)cc1 | 106%
7 | COc1cc(NC(=O)CSc2nnc(-c3ccc4nc(-c5ccc(Cl)cc5)[nH]c4c3)o2)cc(OC)c1OC | 110%
8 | O=C(NO)c1ccc(CNC(=O)[C@H]2Cc3c([nH]c4ccccc34)[C@H](c3ccc(Cl)cc3)N2)cc1 | -53.2% (active)
9 | N#Cc1c(NC(=O)c2ccc(C(F)(F)F)c(Cl)c2)sc2c1CCC(=O)C2 | -74.4% (active)
10 | O=C(Cc1ccc2c(c1)CN(C1CCC(=O)NC1=O)C2=O)NCc1cccc2ccccc12 (configuration not stated) | -48.6% (active)
11 | CCOC(=O)CNC(=O)CN(Cc1ccccc1)C(=O)[C@@]1(C)CCC[C@]2(C)[C@H]3C[C@H]4C(C(C)C)=C[C@]3(CC[C@H]21)[C@@H]1C(=O)OC(=O)[C@@H]14 | 69.6%
12 | O=C(NCCCCCCCCCC[P+](c1ccccc1)(c1ccccc1)c1ccccc1)c1ccc(-n2nc(-c3ccccc3O)nc2-c2ccccc2O)cc1 | -99.5% (active)
